PubChem BioAssay (NCI)
Compounds without any hit were thinned out: in the full panel of roughly 83,000, 20% have a hit.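 Compound tested at a single concentration for 48 hours in 96-well plates; a percent growth value below 10 was scored as active.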 Unmarked numbers belong to inactive results. Calls of active or inactive are those of the source.

What was measured:
Test in all cases: NCI-60 one-dose screen, 48 h (100 = growth as untreated, 0 = no growth, -100 = all killed)
[1] = system: DU-145 prostate; details: 10 µM unless noted
[2] = system: K-562 leukemia; details: 10 µM
[3] = system: MALME-3M melanoma; details: 10 µM
[4] = system: MDA-MB-231 breast; details: 10 µM
[5] = system: RXF 393 renal; details: 10 µM unless noted
[6] = system: SF-268 CNS; details: 10 µM
[7] = system: SF-295 CNS; details: 10 µM
[8] = system: SF-539 CNS; details: 10 µM
[9] = system: UACC-257 melanoma; details: 10 µM
[10] = system: HCT-15 colon; details: 10 µM
[11] = system: HT29 colon; details: 10 µM
[12] = system: SNB-75 CNS; details: 10 µM
[13] = system: SNB-19 CNS; details: 10 µM
[14] = system: U251 CNS; details: 10 µM unless noted
[15] = system: SK-MEL-5 melanoma; details: 10 µM unless noted
[16] = system: UACC-62 melanoma; details: 10 µM
[17] = system: LOX IMVI melanoma; details: 10 µM unless noted
[18] = system: PC-3 prostate; details: 10 µM
[19] = system: SK-MEL-28 melanoma; details: 10 µM
[20] = system: M14 melanoma; details: 10 µM

SMILES | growth [1] [%] | growth [2] | growth [3] | growth [4] [%] | growth [5] | growth [6] [%] | growth [7] [%] | growth [8] | growth [9] | growth [10] | growth [11] | growth [12] | growth [13] [%] | growth [14] | growth [15] [%] | growth [16] | growth [17] | growth [18] [%] | growth [19] [%] | growth [20] [%]
COC(=O)C1C(O)C(C)C(O)C(C)C=C(C)C2=C3C(=C(C)C(=O)c4c(O)c(c(C)c(OC(C)=O)c43)NC(=O)C(C)=C/C=C\C(C)C(O)C(C)C1O)OCO2 (centres undefined) | 115 | 127% | 126% | 105 | 125% | 112 | 108 | 110% | 118% | 115% | 114% | 90% | 109 | 110% | 110 | 103% | 102% | – | – | –
CC(C)(C)CC(C)(C)c1ccc(OCCO)cc1 | 111 | 93.4% | 158% | 106 | 119% | 108 | 109 | 96.8% | 108% | 99.8% | 99.3% | 101% | 106 | 104% | 119 | 106% | 99.1% | 117 | 141 | –
Oc1ccc(N=Nc2ccccn2)c(O)c1 | 24.5 | – | 36.1% | 35.7 | 43.4% | 20.6 | 20 | 13.1% | 3.09% (active) | 30.5% | 21.6% | 54.6% | 31.2 | 24.2% | – | -34.1% (active) | 8.85% (active) | 36.1 | 31.7 | –
CS(=O)(=O)OC1CC(n2ccc(=O)[nH]c2=O)OC1COC(c1ccccc1)(c1ccccc1)c1ccccc1 (centres undefined) | 99.8 | 98.5% | 91.9% | 106 | 105% | 103 | 110 | 105% | 102% | 93.7% | 96.1% | 103% | 99.8 | – | 101 | 97.7% | – | 91.3 | – | –
O=[N+]([O-])C1=C(c2ccccc2)SC=C(c2ccccc2)S1 | 75.2 | 72.7% | 54.5% | 69.3 | 54.2% | 97.9 | 93.7 | – | 51.3% | 58.7% | 69.8% | 92.7% | 78.3 | 51.5% | 87 | 54.5% | 4.56% (active) | 62 | – | 65.2
CO[C@H](C(=O)[C@@H](O)[C@@H](C)O)[C@@H]1Cc2cc3cc(OC4CC(OC5CC(O)C(O)C(C)O5)C(O)C(C)O4)c(C)c(O)c3c(O)c2C(=O)[C@H]1OC1CC(OC2CC(OC3CC(C)(O)C(O)C(C)O3)C(O)C(C)O2)C(O)C(C)O1 (some centres undefined) | 24.7 | 6.76% (active) | -54.6% (active) | 14.6 | 5.86% (active) | 12.3 | 19.1 | -20.2% (active) | 4.4% (active) | 6.74% (active) | 0.182% (active) | -56.9% (active) | 13.3 | 9.37% (active) | – | -58.6% (active) | 7.02% (active) | 10.5 | – | –
